The list is not random: actives were taken first. Their share in the collection is about 2.4%.
CHO-K1 Ca ag = M1 agonist counterscreen hit in parental CHO-K1 cells | Fluo-8 calcium fluorescence; scaled to maximal ATP response, vehicle zero | activation, % at 3 µM | 0.48% of 360,000 active | AID 602248; in the data active means activation above about 15%;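 further: untransfected CHO-K1 host cells lacking M1 receptor as counterscreen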
CHRM1 antagonist = antagonists of human M1 muscarinic receptor. AID 588852. 1.3% of 360,000 active. inhibition, % at 3 µM. CHO-K1 hM1, Fluo-8 calcium fluorescence, ACh EC80 antagonist;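 active means percent inhibition above its own plate's cutoff, namely the mean of that plate's compound wells plus 3 SD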;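 further: peak over basal fluorescence ratio during 140 s after agonist addition; 0% = ACh EC80 plus DMSO and 100% = DMSO alone without agonist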
Target sequence (P11229 whole entry, looked up): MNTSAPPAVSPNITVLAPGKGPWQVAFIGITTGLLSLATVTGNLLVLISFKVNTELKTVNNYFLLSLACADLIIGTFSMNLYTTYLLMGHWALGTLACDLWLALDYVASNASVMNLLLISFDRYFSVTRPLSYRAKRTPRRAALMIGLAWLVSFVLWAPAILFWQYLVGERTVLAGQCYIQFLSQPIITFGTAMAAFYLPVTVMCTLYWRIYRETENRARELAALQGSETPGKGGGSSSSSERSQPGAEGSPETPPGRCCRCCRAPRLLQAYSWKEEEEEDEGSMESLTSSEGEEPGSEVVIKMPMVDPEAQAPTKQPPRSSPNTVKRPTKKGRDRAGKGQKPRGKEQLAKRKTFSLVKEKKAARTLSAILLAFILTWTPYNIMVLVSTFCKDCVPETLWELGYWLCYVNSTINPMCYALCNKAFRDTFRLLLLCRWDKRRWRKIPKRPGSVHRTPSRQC
CHO-K1 Ca antag = nonselective inhibitor or artifact in parental CHO-K1 cells. ATP-induced calcium, Fluo-8 fluorescence. inhibition, % at 3 µM. 0.6% of 360,000 active;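 active means inhibition above a per-plate cutoff, the plate's mean sample inhibition plus 3 SD, cut at about 24% in these data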;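 further: 0% = DMSO plus EC80 ATP and 100% = DMSO alone without ATP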
M1 PAM = positive allosteric modulators of human M1 muscarinic receptor. 0.088% of 360,000 active. CHO-K1 hM1, Fluo-8 calcium fluorescence, ACh EC20; 0% = ACh EC20, 100% = maximal ACh. activation, % at 3 µM; in the data active means activation above about 19%, passing the limit was not always enough
M1 PAM parental = nonselective activator or artifact in parental CHO-K1 calcium assay; ATP EC20, Fluo-8 calcium fluorescence; 0% at ATP EC20, 100% at ATP max; activation, % at 3 µM; 0.02% of 360,000 active; AID 602247;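 active means activation above the run cutoff, the mean activation of all test compounds plus 3 SD, cut at about 40% in these data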;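 further: peak over basal fluorescence ratio in a 140 s read after ATP addition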
CHRM1 agonist = activates human CHRM1 receptor. P11229. CHO-K1 hM1, Fluo-8 calcium fluorescence, agonist mode; 0% DMSO, 100% acetylcholine EC100. activation, % at 3 µM. 0.33% of 360,000 active. AID 588814;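 active means activation above the run's mean compound activation plus 3 SD, cut at about 16% in these data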;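 further: peak over basal fluorescence ratio within a 140 s kinetic read after compound addition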
Active calls of the source: *; + = active, no number.

SMILES	CHO-K1 Ca ag	CHRM1 antagonist	CHO-K1 Ca antag	M1 PAM	M1 PAM parental	CHRM1 agonist
CCN(CC)CCOC(=O)C(c1ccccc1)c1ccccc1	0.7	96.5*	-5.3	-25.2	21.9	-4.9
O=C(CCCN1CCC(C(=O)c2ccc(F)cc2)CC1)c1ccc(F)cc1	3.7	89.2*	-3.6	-27.9	9.2	-8.7
Cc1ccc(N(C)C(=O)n2cnc3ccccc32)cc1	-0.1	0.2	23.0	-1.8	-13.7	-8.8
O=C1CSC(=S)N1/N=C/c1cc(Br)c(O)c(Br)c1	106.3*	89.8*	45.0*	-41.8	-8.0	251.0*
Cc1ccccc1NC(=O)Cn1cnc2c(oc3nc4c(cc32)CCCC4)c1=O	0.2	-0.6	-1.9	-1.9	6.7	-6.0
CC(=O)c1cccc(CN2CCN(Cc3ccc(F)cc3)C(CCO)C2)c1 (stereo unspecified)	0.1	3.8	10.1	-1.8	9.4	-11.7
Cc1cc(/C=C(\C#N)C(=O)Nc2ccc(F)cc2)c(C)n1-c1ccc(N2CCOCC2)c([N+](=O)[O-])c1	0.9	-8.1	-7.9	9.6	16.3	-1.7
OCC1OC(n2cnc3c(SCc4ccccc4)nc(NO)nc32)C(O)C1O (stereo unspecified)	0.5	71.0*	-14.5	-29.7	11.8	-8.5
O=C(O)c1cc(Br)ccc1NS(=O)(=O)c1cccc2nsnc12	-0.9	10.6	27.3*	-0.8	-25.1	0.1
N#CC1=C(N)OC2=C(C(=O)CCC2)C1c1ccccc1 (stereo unspecified)	-0.5	-11.3	20.9	12.6	-7.7	-3.1
O=C(CSc1nnc(-c2ccncc2)n1Cc1ccccc1)NC1CCCCC1	1.7	11.7	-15.0	-2.5	16.3	-5.5
COc1cc(/C=C/C(=O)c2ccc3c(c2)OCO3)cc(Cl)c1O	22.8*	34.7*	16.9	-18.7	-4.5	47.5*
Cc1ccccc1C(=O)Oc1cc(N)n(S(C)(=O)=O)n1	-0.6	-4.2	24.2*	6.8	-14.9	-4.6
CCOc1ccccc1N1CCN(C(=S)NCc2ccccc2)CC1	1.1	-5.1	4.3	5.2	-9.1	-4.8
Cc1ccc(N2C(=O)CSC23C(=O)Nc2ccccc23)cc1 (stereo unspecified)	0.4	41.2*	-3.2	-18.7	10.9	-4.8
Cc1ccc(C(=O)Nn2cnnc2)cc1[N+](=O)[O-]	0.2	-3.1	-5.1	-5.3	0.5	-0.5
CCN(CC)c1ccc(/C=C/c2cc(-c3ccccc3)c3ccccc3n2)cc1	8.8	36.3*	10.7	-2.0	-2.0	18.0*
O=C(O)c1ccc2nc(-c3ccccc3)sc2c1	-0.1	8.1	28.7*	-6.7	-16.5	-0.6
O=C(Nc1ccc(S(=O)(=O)N2CCCC2)cc1)c1ccc(OCC2CCCO2)cc1 (stereo unspecified)	7.5	4.9	-10.8	-2.9	10.5	-6.8
Fc1ccc(-c2nc3ccccn3c2NCc2ccc3c(c2)OCO3)cc1	3.6	10.9	25.7*	-6.6	-8.2	-9.7
CC1CCN(CCOCCOc2ccc(Br)cc2Cl)CC1	2.6	45.2*	4.6	-23.2	9.7	-8.3
CCc1ccc(NC(=O)C2CCCN2c2nn3c(=O)cc(C)nc3s2)cc1 (stereo unspecified)	-0.4	-8.1	-0.5	4.7	4.8	-6.8
COc1ccc(NC(=O)CC2(CC(=O)N3CCOCC3)CCCC2)cc1Cl	0.1	56.1*	16.9	-16.7	-18.6	-7.6
CCNC(=O)c1ccc(C23CC4CC(CC(C4)C2)C3)o1	15.4*	-10.0	-1.7	7.5	9.2	-3.4
O=[N+]([O-])c1cccc(OCCCN2CCC(Cc3ccccc3)CC2)c1	1.5	77.0*	-8.4	-30.2	7.9	-8.3
CSc1ccc(CN2CCC(C)(Oc3ccc(-n4ccnc4)cc3)C2)cc1 (stereo unspecified)	4.7	58.1*	-8.2	-28.6	-3.3	-7.6
O=C(CCNC(=O)c1ccc(Cl)cc1)Nc1ncccc1O	0.2	-21.4	-0.7	13.9	-7.0	1.2
CC(=O)c1cnc(Nc2cccc(Cl)c2Cl)s1	17.2*	-9.2	0.7	10.4	19.8	-4.9
COc1ccc(CCNC(=O)Nc2ccccc2[N+](=O)[O-])cc1	1.5	5.7	-1.8	5.5	16.6	26.6*

Bioassay records: PubChem BioAssay, The Scripps Research Institute Molecular Screening Center
